# Test results as given in the supplement of paper PMC8728848.
# Many of the other results were omitted from the sample, so the strongest signals are more common in it than they were.
# B1: SspB C123 (Streptococcus gordonii), Q54186 (protein)
# chain: MAHFHYSSLLAQPQINKEIKNEDGVDIDRTLVAKQSIGKFELKTEALTAGRPKTTSFVLVDPLPTGYKFDLDATKAASTGFDTTYDEASHTVTFKATDETLATYNADLTKPVETLHPTVVGRVLNDGATYTNNFTLTVNDAYGIKSNVVRVTTPGKPNDPDNPNNNYIKPTKVNKNKEGLNIDGKEVLAGSTNYYELTWDLDQYKGDKSSKEAIQNGFYYVDDYPEEALDVRPDLVKVADEKGNQVSGVSVQQYDSLEAAPKKVQDLLKKANITVKGAFQLFSADNPEEFYKQYVSTGTSLVITDPMTVKSEFGKTGGKYENKAYQIDFGNGYATEVVVNNVPKITPKKDVTVSLDPTSENLDGQTVQLYQTFNYRLIGGFIPQNHSEELEDYSFVDDYDQAGDQYTGNYKTFSSLNLTMKDGSVIKAGTDLTSQTTAETDATNGIVTVRFKEDFLQKISLDSPFQAETYLQMRRIAIGTFENTYVNTVNKVAYASAAALEHHHHHH
# Experiments:
# Assay in all cases: glycan array binding signal (z-score within array); higher = stronger binding
# Settings in all cases: glycan notation: IUPAC condensed, linker removed
# [1] = target: Fuc(a1-2)Gal(b1-3)GalNAc(a1-3)[Fuc(a1-2)]Gal(b1-4)GlcNAc
# Procedure, shortened: (§1)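 Columns mapping to the same glycan were averaged after glycan names were converted to IUPAC-condensed notation. The data come from 3228 arrays in the Consortium for Functional Glycomics database, limited to those with an available protein sequence. Binding is reported as a within-array Z-score averaged across arrays of one protein sequence and across linkers.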
# [2] = target: Fuc(a1-2)Gal(b1-3)GlcNAc(b1-3)[Gal(b1-4)GlcNAc(b1-6)]Gal(b1-4)Glc
# Procedure, shortened: as §1
# [3] = target: Fuc(a1-2)Gal(b1-4)GlcNAc(b1-2)[Fuc(a1-2)Gal(b1-4)GlcNAc(b1-4)]Man(a1-3)[Fuc(a1-2)Gal(b1-4)GlcNAc(b1-2)Man(a1-6)]Man(b1-4)GlcNAc(b1-4)GlcNAc
# Procedure, shortened: as §1
# [4] = target: Fuc(a1-2)Gal(b1-4)GlcNAc(b1-3)GalNAc
# Procedure, shortened: as §1
# [5] = target: Fuc(a1-2)Gal(b1-4)[Fuc(a1-3)]GlcNAc(b1-3)GalNAc
# Procedure, shortened: as §1
# [6] = target: Fuc(a1-2)[GalNAc(a1-3)]Gal
# Procedure, shortened: as §1
# [7] = target: Fuc(a1-2)[GalNAc(a1-3)]Gal(b1-3)GlcNAc
# Procedure, shortened: as §1
# [8] = target: Fuc(a1-2)[GalNAc(a1-3)]Gal(b1-3)GlcNAc(b1-6)GalNAc
# Procedure, shortened: as §1
# [9] = target: Fuc(a1-2)[GalNAc(a1-3)]Gal(b1-4)GlcNAc
# Procedure, shortened: as §1
# [10] = target: Fuc(a1-3)[Gal3S(b1-4)]GlcNAc
# Procedure, shortened: as §1
# [11] = target: Gal(a1-3)Gal(b1-4)GlcNAc(b1-3)GalNAc
# Procedure, shortened: as §1
# [12] = target: Gal(b1-3)GlcNAc(b1-3)Gal(b1-4)Glc
# Procedure, shortened: as §1
# Gal(b1-4)GlcNAc(b1-2)Man = target: Gal(b1-4)GlcNAc(b1-2)Man
# Procedure, shortened: as §1
# [13] = target: Gal(b1-4)GlcNAc(b1-3)Gal(b1-3)GlcNAc
# Procedure, shortened: as §1
# [14] = target: Gal(b1-4)GlcNAc(b1-3)Gal(b1-4)GlcNAc(b1-3)Gal(b1-4)GlcNAc(b1-2)Man(a1-3)[Gal(b1-4)GlcNAc(b1-3)Gal(b1-4)GlcNAc(b1-3)Gal(b1-4)GlcNAc(b1-2)Man(a1-6)]Man(b1-4)GlcNAc(b1-4)[Fuc(a1-6)]GlcNAc
# Procedure, shortened: as §1
# [15] = target: Gal(b1-4)GlcNAc(b1-3)Gal(b1-4)GlcNAc(b1-3)Gal(b1-4)GlcNAc(b1-3)Gal(b1-4)GlcNAc(b1-3)Gal(b1-4)GlcNAc(b1-2)Man(a1-3)[Gal(b1-4)GlcNAc(b1-3)Gal(b1-4)GlcNAc(b1-3)Gal(b1-4)GlcNAc(b1-3)Gal(b1-4)GlcNAc(b1-3)Gal(b1-4)GlcNAc(b1-2)Man(a1-6)]Man(b1-4)GlcNAc(b1-4)[Fuc(a1-6)]GlcNAc
# Procedure, shortened: as §1
# [16] = target: Gal(b1-4)GlcNAc(b1-3)Gal(b1-4)GlcNAc(b1-3)Gal(b1-4)GlcNAc(b1-3)Gal(b1-4)GlcNAc(b1-3)Gal(b1-4)GlcNAc(b1-2)[Gal(b1-4)GlcNAc(b1-3)Gal(b1-4)GlcNAc(b1-3)Gal(b1-4)GlcNAc(b1-3)Gal(b1-4)GlcNAc(b1-3)Gal(b1-4)GlcNAc(b1-6)]Man(a1-6)[Gal(b1-4)GlcNAc(b1-3)Gal(b1-4)GlcNAc(b1-3)Gal(b1-4)GlcNAc(b1-3)Gal(b1-4)GlcNAc(b1-3)Gal(b1-4)GlcNAc(b1-2)Man(a1-3)]Man(b1-4)GlcNAc(b1-4)[Fuc(a1-6)]GlcNAc
# Procedure, shortened: as §1
# [17] = target: Gal(b1-4)GlcNAc(b1-3)GalNAc
# Procedure, shortened: as §1
# [18] = target: Gal(b1-4)GlcNAc(b1-6)[Gal(b1-3)]GalNAc
# Procedure, shortened: as §1
# [19] = target: Gal3S(b1-3)[Fuc(a1-4)]GlcNAc
# Procedure, shortened: as §1
# Gal3S(b1-4)Glc6S = target: Gal3S(b1-4)Glc6S
# Procedure, shortened: as §1
# Gal3S(b1-4)GlcNAc = target: Gal3S(b1-4)GlcNAc
# Procedure, shortened: as §1
# [20] = target: Gal3S(b1-4)[Fuc(a1-3)]Glc6S
# Procedure, shortened: as §1
# Gal6S(b1-4)GlcNAc6S = target: Gal6S(b1-4)GlcNAc6S
# Procedure, shortened: as §1
# [21] = target: GalNAc(b1-3)Gal(a1-6)Gal(b1-4)Glc
# Procedure, shortened: as §1
# GalNAc4S6S(b1-4)GlcNAc = target: GalNAc4S6S(b1-4)GlcNAc
# Procedure, shortened: as §1
# Glc(b1-4)Glc = target: Glc(b1-4)Glc
# Procedure, shortened: as §1
# GlcA(b1-3)Gal = target: GlcA(b1-3)Gal
# Procedure, shortened: as §1
# GlcA(b1-6)Gal = target: GlcA(b1-6)Gal
# Procedure, shortened: as §1
# [22] = target: GlcNAc(b1-2)Man(a1-3)[GlcNAc(b1-4)][GlcNAc(b1-2)Man(a1-6)]Man(b1-4)GlcNAc(b1-4)[Fuc(a1-6)]GlcNAc
# Procedure, shortened: as §1
# [23] = target: GlcNAc(b1-3)Gal(b1-4)GlcNAc(b1-3)Gal(b1-4)GlcNAc(b1-3)Gal(b1-4)GlcNAc(b1-2)Man(a1-3)[GlcNAc(b1-3)Gal(b1-4)GlcNAc(b1-3)Gal(b1-4)GlcNAc(b1-3)Gal(b1-4)GlcNAc(b1-2)Man(a1-6)]Man(b1-4)GlcNAc(b1-4)[Fuc(a1-6)]GlcNAc
# Procedure, shortened: as §1
# [24] = target: GlcNAc(b1-3)Gal(b1-4)GlcNAc(b1-3)[GlcNAc(b1-3)Gal(b1-4)GlcNAc(b1-3)]GalNAc
# Procedure, shortened: as §1
# GlcNAc(b1-6)GalNAc = target: GlcNAc(b1-6)GalNAc
# Procedure, shortened: as §1
# Man(a1-6)Man = target: Man(a1-6)Man
# Procedure, shortened: as §1
# [25] = target: Neu5Ac(a2-3)Gal(b1-3)GalNAc(b1-3)Gal(a1-4)Gal(b1-4)Glc
# Procedure, shortened: as §1
# [26] = target: Neu5Ac(a2-3)Gal(b1-3)GalNAc(b1-4)[Neu5Ac(a2-8)Neu5Ac(a2-3)]Gal(b1-4)Glc
# Procedure, shortened: as §1
# [27] = target: Neu5Ac(a2-3)Gal(b1-4)[Fuc(a1-3)]GlcNAc(b1-3)Gal(b1-4)[Fuc(a1-3)]GlcNAc(b1-3)Gal(b1-4)[Fuc(a1-3)]GlcNAc
# Procedure, shortened: as §1
# [28] = target: Neu5Ac(a2-3)Gal(b1-4)[Fuc(a1-3)]GlcNAc(b1-3)GalNAc
# Procedure, shortened: as §1
# [29] = target: Neu5Ac(a2-3)Gal(b1-4)[Fuc(a1-3)]GlcNAc(b1-6)[Neu5Ac(a2-3)Gal(b1-3)]GalNAc
# Procedure, shortened: as §1
# [30] = target: Neu5Ac(a2-3)Gal6S(b1-4)[Fuc(a1-3)]GlcNAc
# Procedure, shortened: as §1
# Neu5Ac(a2-6)Gal(b1-4)Glc = target: Neu5Ac(a2-6)Gal(b1-4)Glc
# Procedure, shortened: as §1
# [31] = target: Neu5Ac(a2-6)Gal(b1-4)GlcNAc(b1-2)Man(a1-6)Man(b1-4)GlcNAc(b1-4)GlcNAc
# Procedure, shortened: as §1
# [32] = target: Neu5Ac(a2-6)Gal(b1-4)GlcNAc(b1-3)Gal(b1-3)GlcNAc
# Procedure, shortened: as §1
# [33] = target: Neu5Ac(a2-6)Gal(b1-4)GlcNAc(b1-3)Gal(b1-4)GlcNAc(b1-3)Gal(b1-4)GlcNAc(b1-2)Man(a1-3)[Neu5Ac(a2-6)Gal(b1-4)GlcNAc(b1-3)Gal(b1-4)GlcNAc(b1-3)Gal(b1-4)GlcNAc(b1-2)Man(a1-6)]GalNAc
# Procedure, shortened: as §1
# [34] = target: Neu5Ac(a2-6)Gal(b1-4)GlcNAc(b1-3)Gal(b1-4)[Fuc(a1-3)]GlcNAc(b1-3)Gal(b1-4)[Fuc(a1-3)]GlcNAc
# Procedure, shortened: as §1
# [35] = target: Neu5Ac(a2-6)Gal(b1-4)GlcNAc(b1-3)[Neu5Ac(a2-6)Gal(b1-4)GlcNAc(b1-6)]GalNAc
# Procedure, shortened: as §1
# [36] = target: Neu5Ac(a2-8)Neu5Ac(a2-8)Neu5Ac(a2-3)[Gal(b1-3)GalNAc(b1-4)]Gal(b1-4)Glc
# Procedure, shortened: as §1
# [37] = target: Neu5Ac(a2-8)Neu5Gc(a2-3)Gal(b1-4)GlcNAc
# Procedure, shortened: as §1
# [38] = target: Neu5Ac9Ac(a2-3)Gal(b1-4)GlcNAc
# Procedure, shortened: as §1
# [39] = target: Neu5Ac9Ac(a2-6)Gal(b1-4)GlcNAc
# Procedure, shortened: as §1
# [40] = target: Neu5Gc(a2-8)Neu5Gc(a2-3)Gal(b1-4)GlcNAc
# Procedure, shortened: as §1
binder,measurement,setting,value
B1,glycan array binding signal (z-score),[1],-1.8
same,glycan array binding signal (z-score),[2],-0.17
same,glycan array binding signal (z-score),[3],2.68
same,glycan array binding signal (z-score),[4],-0.78
same,glycan array binding signal (z-score),[5],3.99
same,glycan array binding signal (z-score),[6],-0.539
same,glycan array binding signal (z-score),[7],0.229
same,glycan array binding signal (z-score),[8],-0.099
same,glycan array binding signal (z-score),[9],-0.406
same,glycan array binding signal (z-score),[10],0.073
same,glycan array binding signal (z-score),[11],-0.133
same,glycan array binding signal (z-score),[12],0.516
same,glycan array binding signal (z-score),Gal(b1-4)GlcNAc(b1-2)Man,-0.183
same,glycan array binding signal (z-score),[13],1.37
same,glycan array binding signal (z-score),[14],1.26
same,glycan array binding signal (z-score),[15],0.993
same,glycan array binding signal (z-score),[16],2.74
same,glycan array binding signal (z-score),[17],0.085
same,glycan array binding signal (z-score),[18],0.155
same,glycan array binding signal (z-score),[19],0.284
same,glycan array binding signal (z-score),Gal3S(b1-4)Glc6S,0.314
same,glycan array binding signal (z-score),Gal3S(b1-4)GlcNAc,0.468
same,glycan array binding signal (z-score),[20],5.71
same,glycan array binding signal (z-score),Gal6S(b1-4)GlcNAc6S,1.05
same,glycan array binding signal (z-score),[21],-0.455
same,glycan array binding signal (z-score),GalNAc4S6S(b1-4)GlcNAc,-0.886
same,glycan array binding signal (z-score),Glc(b1-4)Glc,-0.604
same,glycan array binding signal (z-score),GlcA(b1-3)Gal,-1.48
same,glycan array binding signal (z-score),GlcA(b1-6)Gal,3.52
same,glycan array binding signal (z-score),[22],-0.492
same,glycan array binding signal (z-score),[23],0.372
same,glycan array binding signal (z-score),[24],0.786
same,glycan array binding signal (z-score),GlcNAc(b1-6)GalNAc,-0.398
same,glycan array binding signal (z-score),Man(a1-6)Man,3.13
same,glycan array binding signal (z-score),[25],-0.945
same,glycan array binding signal (z-score),[26],-0.494
same,glycan array binding signal (z-score),[27],2.7
same,glycan array binding signal (z-score),[28],2.98
same,glycan array binding signal (z-score),[29],3.38
same,glycan array binding signal (z-score),[30],-0.28
same,glycan array binding signal (z-score),Neu5Ac(a2-6)Gal(b1-4)Glc,-0.254
same,glycan array binding signal (z-score),[31],-0.261
same,glycan array binding signal (z-score),[32],-0.017
same,glycan array binding signal (z-score),[33],3.21
same,glycan array binding signal (z-score),[34],0.632
same,glycan array binding signal (z-score),[35],-0.829
same,glycan array binding signal (z-score),[36],5.25
same,glycan array binding signal (z-score),[37],-0.198
same,glycan array binding signal (z-score),[38],-0.938
same,glycan array binding signal (z-score),[39],0.758
same,glycan array binding signal (z-score),[40],-0.249
